Screening results: PubChem, National Center for Advancing Translational Sciences (NCATS)
D1 antag: antagonists of human D1 dopamine receptor | HEK293 TREx D1 cells, calcium flux, dopamine EC80; stronger effect = lower value | P21728 | 3.2% of 360,000 active | activity change, negative = inhibition, % at 10 µM | AID 504652; in the data active means activity change below about -30%; further: on the % scale 0 is the no-effect control and ±100 the full control effect
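Allosteric or orthosteric antagonism assessed as attenuation of the calcium response to EC80 dopamine, added 180 s after compound, in induced HEK293 Trex D1 cells loaded with no-wash calcium dye.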
TRHR enhancer: TRH receptor (human) allosteric enhancement; P34981; TRHR cells, fluo-8 calcium fluorescence, EC20 TRH enhancement; enhancement, % at 2 µM; 0.66% of 360,000 active; AID 493056; in the data active means enhancement above about 30%; further: 0% is about no effect
Target sequence (P34981 whole entry, looked up): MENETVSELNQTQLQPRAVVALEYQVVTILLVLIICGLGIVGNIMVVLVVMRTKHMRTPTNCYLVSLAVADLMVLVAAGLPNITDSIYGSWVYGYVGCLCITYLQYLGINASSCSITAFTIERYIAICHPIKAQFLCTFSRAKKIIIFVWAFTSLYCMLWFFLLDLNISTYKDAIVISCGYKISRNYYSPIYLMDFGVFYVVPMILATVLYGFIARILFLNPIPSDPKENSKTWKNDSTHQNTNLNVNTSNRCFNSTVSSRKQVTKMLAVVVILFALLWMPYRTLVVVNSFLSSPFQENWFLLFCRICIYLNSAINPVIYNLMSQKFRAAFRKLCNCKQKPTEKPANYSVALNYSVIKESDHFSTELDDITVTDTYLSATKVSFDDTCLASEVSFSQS
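TRHR-expressing cells loaded with fluo-8 calcium dye were read kinetically (ex 480/em 530) during compound addition, then stimulated with an EC20 of TRH (10 nM final). Enhancement of the Gq-mediated intracellular calcium response was scored.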
D1 agonist: agonists of human D1 dopamine receptor. AID 504660. P21728. HEK293 T-REx D1 cells, calcium flux, agonist mode. activation, % at 2 µM. 1% of 360,000 active; further: 0% is about no effect
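Tetracycline-induced HEK293 TREx D1 cells, force-coupled to calcium signalling, were dye-loaded with a no-wash calcium kit. Compound was pin-added after a 10 s baseline. Fluorescence was read kinetically at 1 cycle/s for 180 s, with calcium rises flagged as agonism.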
D1 potentiator: potentiators of human D1 dopamine receptor; P21728; HEK293 TREx D1 cells, calcium flux, dopamine EC20 potentiation; potentiation, % at 10 µM; 0.036% of 360,000 active; AID 504651; in the data active means potentiation above about 30%; further: 0% is about no effect
TRHR agonist: agonists of human TRH receptor; activation, % at 2 µM; 0.18% of 360,000 active; AID 493084; P34981; TRHR cells, calcium flux fluo-8, FDSS agonist mode; further: 0% is about no effect
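Fluo-8-loaded TRHR cells; 10 s baseline, compound added, kinetic Ca2+ fluorescence read 1/s, agonist mode.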
* hit, by the source's call; nt = not tested or not shown. An excerpt weighted towards active compounds, which were near 4.7% of everything screened. Unless noted, no stated cut-off is given here; in the data, active means activation above about 30%; inactive means the rest.

SMILES	D1 antag	TRHR enhancer	D1 agonist	D1 potentiator	TRHR agonist
O=C(O)c1ccc(N/N=C/c2cccc(F)c2)cc1	-0.8	2.6	2.3	5.3	0.0
O=C(Nc1nnc(SCc2ccc(Cl)cc2)s1)c1cnccn1	-36.0*	2.6	3.7	-0.3	0.4
COc1cc(C2C(=O)N(C3CCCCC3)CC(=O)N2CCc2ccccc2)ccc1OC(C)C (centres undefined)	-4.6	5.7	-5.2	1.1	-0.6
O=C(Nc1cccc(C(F)(F)F)c1)c1ccc(Cn2cc(Br)cn2)o1	-30.7*	-7.6	34.0*	-5.5	4.5
COc1ccc(OC(=O)COc2ccc(Cl)cc2)cc1	-6.2	39.1*	1.2	-3.0	0.6
COc1ccccc1CN1CCCC(N2CCN(c3ccccc3OC)CC2)C1 (centres undefined)	-50.5*	-9.0	6.1	-8.0	-0.3
COc1ccc(C(=O)C(CCC(CNC(C)(C)C)C(=O)c2ccc(OC)cc2)CNC(C)(C)C)cc1 (centres undefined)	-37.1*	-9.5	15.8	-11.1	2.2
CC(C)=CCN1CCN(Cc2ccc(C#CC(C)(C)O)s2)CC1CCO (centres undefined)	-36.7*	-5.5	5.7	-7.0	4.0
O=C(OCc1c(Cl)nc2sccn12)c1cc2c(s1)CCCC2	4.2	32.5*	2.7	-3.1	0.1
CC(C)CN(C(=O)CSc1nnc(-c2ccco2)o1)c1c(N)n(Cc2ccccc2)c(=O)[nH]c1=O	-38.0*	12.4	-0.4	-6.5	-0.7
Cc1cc(NC(=O)CSCC(=O)Nc2ccccc2OC(F)F)no1	3.2	2.3	0.7	-0.4	-0.2
COc1cc(/C=N/N=C2\CC3CCC2(C)C3(C)C)ccc1O (centres undefined)	-59.9*	0.0	2.6	0.2	-0.4
Cc1ccc(-c2nnc(SCC(=O)NCc3ccccc3)o2)cc1	3.4	-1.3	1.5	-1.6	-1.5
O=C(CN1C(=O)C2(SCC(=O)N2c2cccc(Cl)c2)c2ccccc21)NCc1ccccc1 (centres undefined)	-5.7	-14.3	5.5	0.6	5.0
CCN(CC)S(=O)(=O)c1cc(NC(=O)NCCCl)ccc1C	-3.1	-0.9	2.5	3.7	-0.6
CC(O)CNc1nc2sc3c(c2c(=O)n1CCc1ccccc1)CCCCC3 (centres undefined)	-23.1	4.6	0.8	-7.0	0.9
Cc1ccc2c(c1)N(C(=O)CCC(=O)NCCN1CCOCC1)CC(C)O2 (centres undefined)	-36.3*	-3.3	0.4	-5.2	-0.1
Cc1cccc(NC(=O)CCCc2ccccc2)c1	-58.3*	-2.9	2.8	-5.2	-0.3
CN(C)CCCOc1nn(Cc2ccccc2)c2ccccc12	-30.6*	17.4	17.9	-8.2	0.6
C=CCOC(=O)C1=C(C)NC(SCC(=O)Nc2nccs2)=C(C#N)C1c1ccc(Cl)cc1 (centres undefined)	-69.6*	2.1	0.5	-13.7	-0.3
COc1ccc(S(=O)(=O)NCCS(=O)(=O)N2CCN(c3ccccc3F)CC2)cc1	-38.4*	-0.7	7.6	-1.0	-0.6
Cc1cc(Cl)ccc1Oc1ncnc2oc(-c3ccccc3)cc12	1.9	0.8	2.9	-0.2	-0.3
Cc1cccc(NC(=S)NC(=O)Cc2ccccc2)c1C	6.2	-5.0	65.5*	-2.8	11.5
NC(=O)C1CCN(C(=O)COc2ccc(Nc3ccccc3)cc2)CC1	-10.9	10.8	5.2	-5.9	0.0
COCCCn1c(SCC(=O)NCc2ccccc2)nc2c(sc3ccccc32)c1=O	-39.5*	-2.8	5.9	-2.9	0.3
SMILES	D1 antag	TRHR enhancer	D1 agonist	D1 potentiator	TRHR agonist
Cc1ccc(CNC(=O)c2cccnc2Sc2cccc(Cl)c2)cc1	18.7	1.2	45.9*	-5.8	6.0
Cc1ccc(C)c(S(=O)(=O)Nc2ccc(C(=O)NCCCN3CCOCC3)cc2)c1	10.9	1.0	1.5	4.5	0.0
O=C(NCCCn1ccnc1)c1cccc(S(=O)(=O)Nc2ccc(F)cc2)c1	5.2	-0.7	3.4	1.8	0.2
CCn1cc(C(=O)NC(C)c2ccccc2)c(=O)c2cc(S(=O)(=O)N3CCc4ccccc4C3)ccc21 (centres undefined)	5.7	7.1	1.1	3.3	0.6
Cc1ccc(NC(=O)C(=O)NCCCN2CCOCC2)cc1C	2.0	0.2	10.8	-2.7	-0.2
COCCOc1cc(NC(=O)CS(=O)CC(=O)N(C)C)c(Cl)cc1Cl (centres undefined)	17.1	-5.4	3.2	1.2	0.0
O=C(Nc1cccc(-n2cccn2)c1)C1CCCN(Cc2ccccc2F)C1 (centres undefined)	-36.4*	-1.6	5.8	-8.3	-0.7
Nc1cccc(-c2cn3cccnc3n2)c1	-30.1*	-3.9	4.3	4.9	-0.4
CCc1sc(C(=O)NCCc2ccc(S(N)(=O)=O)cc2)cc1C	3.6	12.9	2.6	-8.2	-0.8
Cc1csc(NC(=O)CSc2nnc(-c3ccoc3C)o2)n1	-6.4	0.2	8.8	-4.7	-0.6
Cc1ccc(OC(=O)C2c3ccccc3Oc3ccccc32)cc1C	-12.0	2.5	31.7*	-3.6	0.2
Cc1nc(-c2ccc(Cl)cc2)sc1CCNC(=O)C(=O)Nc1ccc(F)cc1F	-20.8	-0.1	0.7	-2.0	0.0
O=C(Nc1ccc(Cl)cc1F)c1cc(S(=O)(=O)NC2CCCCCC2)ccc1F	-4.8	19.2	10.6	0.4	0.9
COCCCNc1c2c3c(cccc3[nH]c1=O)C(=O)c1ccccc1-2	-53.0*	17.4	809.4*	nt	-0.4
Cc1ccc(NC(=O)c2ccc(CN3C(=O)CCn4nc(C)cc43)cc2)c(Cl)c1	-33.6*	-1.7	0.5	-2.6	-0.2
O=C1/C(=C/c2ccc(N3CCCC3)cc2)NC(=S)N1C1CC1	-5.5	9.5	204.7*	3.0	91.4*
CCOC(=O)c1ccc(NC(=O)CCCn2nc(C)c3sc4ccccc4c3c2=O)cc1	-10.5	1.1	0.4	-0.2	0.5
COc1ccc(-c2nc(CCNC(=O)c3c(F)cccc3Cl)cs2)cc1	-6.0	-12.0	1.2	-3.1	-0.6
COc1ccc(NC(=S)NCc2cccnc2)cc1OC	5.6	1.8	0.3	-2.7	0.4
COc1ccc(CNC(=O)C2CCN(C(=O)c3cccc(Cl)c3)CC2)cc1	-35.3*	-10.1	2.1	-6.7	-1.3
COn1c(-c2ccccc2)nc2ccc(Cl)cc21	-64.9*	4.1	3.0	-7.4	0.5
Cc1cc(C)c(NC(=O)Cn2nnc(-c3nc(-c4ccncc4)no3)c2N)c(C)c1	-19.7	-11.7	-1.0	-0.8	0.7
O=C(NNC(=O)C1CC1c1ccccc1)c1ccccc1F (centres undefined)	8.6	7.4	3.4	-5.2	-0.3
COc1ccc(OCCNC2CCCC2)cc1	-6.4	0.5	2.7	8.6	0.5
CCCSc1oc(-c2ccco2)nc1S(=O)(=O)c1ccc(C)cc1	0.5	-6.0	2.7	-6.7	0.3
O=C(CSc1ncn[nH]1)Nc1ccccc1C(=O)O	8.2	-7.1	-0.5	-0.2	-0.5
